Results on 12 molecules are retold here after PubChem BioAssay (NCI).

Several values for one entry are separate records, joined by “and”; a condition that tells them apart may be missing. Equal entries are not always repeated. This is part of a sample that, as a whole, favours compounds with a hit. Of some 83,000 tested, about 20% had one in any assay.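 Interpretation: 100, growth as untreated; towards 0, rising growth inhibition; 0, no net growth; 0 to -100, cell death. Compounds scoring below 10 were considered active.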 Some compounds were tested as several samples or in several runs, with calls that do not always agree. Activity calls are given as the source filed them.

This assay concerns MDA-MB-468 breast. Briefly: NCI-60 one-dose screen, 48 h (100 = growth as untreated, 0 = no growth, -100 = all killed). As to conditions: 10 µM unless noted.
For `COc1cc2c(cc1OC)-c1ccc3cc4c(cc3c1N(CCCN(C)C)C2)OCO4`, the growth was 22.3% (inactive).

For the molecule `CC1(C)OC(=O)C(=Cc2cccc(Br)c2)C(=O)O1`, the growth is 111% (inactive). To `CC1=C(C)C(=O)C(Nc2cccc(C(F)(F)F)c2)=C(Br)C1=O` belongs -61.4% (active); to `NS(=O)(=O)c1ccc(Nc2nc(Nc3ccccc3)nc3nnc(SCC(=O)NC4CCCCC4)n23)cc1`, 104% (inactive); to `COC(=O)c1ccc(NC2=C/C(=N/S(=O)(=O)c3ccc(C(=O)O)cc3)c3ccccc3C2=O)cc1`, -37.4% (active).

Take `CO[C@@H](C(=O)N1Cc2[nH]nc(NC(=O)c3ccc(N4CCN(C)CC4)cc3)c2C1)c1ccccc1`: the growth was 50.7% (inactive).

As for `C#CCNCCCN1C(=O)c2ccc3c4c(ccc(c24)C1=O)C(=O)N(CCCNCC#C)C3=O`, the growth was -85.6% (active). Then `Cn1c2ccccc2c2c3c(c4c5ccc(Br)cc5oc4c21)C(=O)N(O)C3=O`, with 46.2% (inactive). For the molecule `COc1ccc(-c2ncnc3c2ncn3C/C=C/CCl)cc1`, the growth was -3.89% (active) and 61.5% (inactive).

As for `CC[C@]12C=CCN3CC[C@@]4(c5ccc(OC)cc5N(C)[C@H]4[C@@](O)(C(=O)OC)[C@@H]1OC(=O)CCC[P+](c1ccccc1)(c1ccccc1)c1ccccc1)[C@@H]32`, the growth is -75.6% (active). Then `Cc1ccc(NC2CC(=O)N(c3c(C)cc(C)cc3C)C2=O)c(C)c1` (configuration not stated), with 114% (inactive); and `Brc1ccc(-c2cn3ccnc3c(-c3ccc(Br)cc3)n2)cc1`, with 33.2% (inactive).
